About 570 (0.26%) of roughly 220,000 compounds were called active. This is one part of a sample in which actives are shown more often than they occur. Values without a mark were called inactive. Cut-off read from the data, not from the text of the source: active = inhibition above about 29%; inactive = the rest.
Each compound was assayed against Sphingosine 1-phosphate receptor 4 (Homo sapiens) (UniProt O95977) (assay: blockers of human S1P4 receptor – cell-based, primary screen (AID 1510;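 note: 0% = wells stimulated with agonist and 100% = vehicle wells without agonist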)). Details: S1P4-expressing cells, antagonist mode, reporter read-out; at 4.98 µM; stronger effect = higher value.
Chain of Sphingosine 1-phosphate receptor 4 (Homo sapiens) (O95977 whole entry, looked up): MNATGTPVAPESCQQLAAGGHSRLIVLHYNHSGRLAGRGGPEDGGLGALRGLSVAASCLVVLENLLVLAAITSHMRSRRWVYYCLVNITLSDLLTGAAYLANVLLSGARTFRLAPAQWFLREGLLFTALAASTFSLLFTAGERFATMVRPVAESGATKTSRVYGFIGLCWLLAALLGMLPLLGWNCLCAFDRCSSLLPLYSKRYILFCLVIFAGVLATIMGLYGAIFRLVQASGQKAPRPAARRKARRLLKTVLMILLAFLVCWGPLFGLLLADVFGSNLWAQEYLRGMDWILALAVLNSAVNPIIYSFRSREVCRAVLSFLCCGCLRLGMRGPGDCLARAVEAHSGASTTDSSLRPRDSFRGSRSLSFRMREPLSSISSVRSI
Work on `Cc1cc(C(=O)Nc2c(C)n(C)n(-c3ccccc3)c2=O)cs1` yielded an inhibition of -8.59%. `CCCCCC(O)c1cccc(OCc2ccc3ccccc3n2)c1` (stereo unspecified) gave an inhibition of -14.6%. `O=C(Nc1nnc(SCc2ccccc2Cl)s1)c1cccc([N+](=O)[O-])c1` gave an inhibition of -13.5%. `COCC(=O)Nc1cc(C(=O)OC)cc(C(=O)OC)c1` was tested, and the inhibition was -10.1%. With `O=C(Nc1nc2ccc([N+](=O)[O-])cc2s1)c1ccncc1` the inhibition was -29%. `CCOc1ccc(C(=O)Nc2cccc(-c3ccc4nncn4n3)c2)cc1` gave an inhibition of 0.94%. In the case of `COc1ccc(C[C@H]2CN3C(=NC[C@H]3C)N2CCNC(=O)CCC2CCCCC2)cc1`, the inhibition was -5.06%. For `COC(=O)C1=C(Nc2ccc(C)cc2)C=C(C)C(C(=O)OC)C1c1ccc(F)cc1` (stereo unspecified), the inhibition was -18%. In the case of `CCC(C)(C)NC(=O)C(c1ccc(O)cc1)N(C(=O)Cn1nnc2ccccc21)c1ccc(NC(C)=O)cc1` (stereo unspecified), the inhibition was -9.34%. In the case of `O=C(COC(=O)c1cc([N+](=O)[O-])ccc1NCc1ccccc1)NC1CCCCC1`, the inhibition was -5.39%. `CN(C(=O)CSc1nnc(Nc2ccccc2)s1)C1CCS(=O)(=O)C1` (stereo unspecified) showed an inhibition of -10.1%. For `CS(=O)(=O)N(CC(=O)N1CCN(c2ccc(F)cc2)CC1)C1CCCCC1`, the inhibition was -13.7%. For `CCOc1ccc(C(CCc2ccccc2)NC(=O)c2ccc(OC)c(OC)c2)cc1OCC` (stereo unspecified), the inhibition was 0.03%. `COc1ccc(NC(=S)NCCNC(C)=O)cc1` showed an inhibition of 4.01%. In the case of `Oc1ccc(-c2nncn2-c2ccccc2)cc1`, the inhibition was -11.3%. In the case of `Cc1cc(/C=N/NC(N)=O)c(C)n1C1CCCCC1`, the inhibition was 16.8%. In the case of `Nc1nnc(SCC(=O)Nc2ccc3nc(SCC(=O)Nc4ccccc4)sc3c2)s1`, the inhibition was -10.8%. In the case of `O=C(NCCCc1ccccc1)C1CCC(CNc2c(N3CCCCC3)c(=O)c2=O)CC1` (stereo unspecified), the inhibition was 0.07%. `O=c1c2cc(-c3ccccc3)sc2nc2n1N=C(c1cccs1)CS2` was tested, and the inhibition was -3.31%. `Cc1ccc2c(c1)C1CN(C)CCC1N2C(=S)Nc1ccc(Cl)cc1Cl` (stereo unspecified) showed an inhibition of -21%. For `Cc1cc(C)cc(OCC(=O)O/N=C(\N)Cc2ccc([N+](=O)[O-])cc2)c1`, the inhibition was -5.5%. Compound `CCOC(=O)C(C(=O)OCC)C(C#N)c1ccccc1` (stereo unspecified) has an inhibition of -19.7%. Compound `Cc1ccc(Oc2cc(NC(=O)CCCn3nc(C)c([N+](=O)[O-])c3C)cc([N+](=O)[O-])c2)cc1` has an inhibition of -12.2%. Work on `Cc1ccc(NC(=O)OCc2cncs2)cc1` yielded an inhibition of 6.88%. For `O=C(O)/C=C/c1ccc2c(c1)OCCO2`, the inhibition was -7.83%. For `O=C(Nc1ccccc1Cl)/C(Cl)=C(\Cl)S(=O)c1ccccc1` (stereo unspecified), the inhibition was 98.4% (active). `Cc1onc(NC(=O)c2ccc([N+](=O)[O-])o2)c1Br` showed an inhibition of 28.1%. Compound `Cn1nnnc1NCc1ccc(Cl)c(Cl)c1` has an inhibition of 4.37%. With `Cc1[nH]c2ccccc2c1-c1ccc(Cl)nn1` the inhibition was 2.48%. Work on `CC(C)c1cc(NCc2ccccn2)n2c(nc3ccccc32)c1C#N` yielded an inhibition of 12.6%. Work on `Cc1cc(C(C)(C)C)oc1C(=O)N(CC(=O)NC1CCCC1)Cc1ccc(Cl)cc1` yielded an inhibition of -6.52%. `CN(C)c1ccc(/C=C/C(=O)c2ccc(O)cc2)cc1[N+](=O)[O-]` showed an inhibition of 6.74%. `CC(C)c1ccc(Nc2ncccc2C#N)cc1` showed an inhibition of -16.8%. For `C=C(C)CNC(=S)Nc1ccc(S(=O)(=O)Nc2cnc3ccccc3n2)cc1`, the inhibition was 2.29%. Work on `O=c1c2cc3c(=O)n(CC4CCCO4)c(=O)c3cc2c(=O)n1CC1CCCO1` (stereo unspecified) yielded an inhibition of 1.15%. With `Cc1nn(-c2ccccc2)c(C)c1NC(=O)CCl` the inhibition was -19.8%.
